# Compounds without any hit were thinned out: in the full panel of roughly 79,000, 15% have a hit. Values without a mark were called inactive. Calls of active or inactive are those of the source. Cut-off read from the data, not from the text of the source: active = growth inhibition above about 70%; inactive = the rest.
# Key:
# [1] = NCI Yeast Anticancer Drug Screen. Data for the rad50 strain (AID 155);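 note: 0% = growth of vehicle-only cultures of the same strain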; settings: S. cerevisiae rad50 strain growth inhibition, stronger effect = higher value
# Outline: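 Compounds were tested on a yeast strain with an engineered DNA damage repair alteration; the reported value is growth inhibition normalised to vehicle treatment.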
# [2] = NCI Yeast Anticancer Drug Screen. Data for the mec2-1 strain (AID 157); settings: S. cerevisiae mec2-1 strain, stronger effect = higher value
# Outline: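 Growth inhibition is read against vehicle-treated controls after compound exposure of the mec2-1 yeast strain, which is defective in DNA damage repair or cell cycle control.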
# [3] = NCI Yeast Anticancer Drug Screen. Data for the sgs1 mgt1 strain (AID 161);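 note: 0% = growth of cultures given vehicle only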; settings: S. cerevisiae sgs1 mgt1 strain, stronger effect = higher value
# Outline: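 Percent growth inhibition was derived by comparing compound-exposed mutant yeast with vehicle-exposed cultures. The strain carries alterations in DNA damage repair.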
# [4] = NCI Yeast Anticancer Drug Screen. Data for the cln2 rad14 strain (AID 165);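 note: 0% = growth equal to vehicle treated cultures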; settings: S. cerevisiae cln2 rad14 strain, stronger effect = higher value
# Outline: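 Growth inhibition, relative to vehicle-treated controls, is the read-out. The test organism is a yeast strain with defined genetic alterations, cln2 rad14.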
# [5] = NCI Yeast Anticancer Drug Screen. Data for the bub3 strain (AID 167); settings: S. cerevisiae bub3 mutant strain, stronger effect = higher value
# Outline: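 Growth of a checkpoint-deficient yeast mutant is measured after compound exposure. Values represent inhibition relative to vehicle.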
# [6] = NCI Yeast Anticancer Drug Screen. Data for the mlh1 rad18 strain (AID 175); settings: S. cerevisiae mlh1 rad18 strain growth inhibition, stronger effect = higher value
# Outline: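 Cells of a genetically altered yeast strain, deficient in DNA damage repair, were treated with compound. Their growth was then compared with that of vehicle-treated cultures to give inhibition.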
# [7] = at 5.0 µM (retest, dose inferred, filed as 0.5)
# [8] = at 50.0 µM (retest, dose inferred, filed as 5.0)
SMILES,"growth inhibition [1, 7]","growth inhibition [1, 8]",growth inhibition ([1]; at 50.0 µM),"growth inhibition [2, 7]","growth inhibition [2, 8]",growth inhibition ([2]; at 50.0 µM),"growth inhibition [3, 7]","growth inhibition [3, 8]",growth inhibition ([3]; at 50.0 µM),"growth inhibition [4, 7]","growth inhibition [4, 8]",growth inhibition ([4]; at 50.0 µM),"growth inhibition [5, 7]","growth inhibition [5, 8]",growth inhibition ([5]; at 50.0 µM),"growth inhibition [6, 7]","growth inhibition [6, 8]",growth inhibition ([6]; at 50.0 µM)
CN(C)c1ccc(/C=C/c2nc3ccccc3s2)cc1,8%,79% (active),3.1%,14%,60%,23.6%,-3%,91% (active),4.3%,-3%,14%,36.4%,-3%,1%,-2.45%,30%,91% (active),83.3% (active)
CCCCC(CCc1ccccc1[N+](=O)[O-])(C(C)=O)C(=O)OCC (configuration not stated),4%,-15%,61%,4%,-3%,15.7%,-3%,14%,33.6%,1%,-11%,-12.2%,15%,38%,80.5% (active),5%,3%,58.8%
CCCCCCCC/C=C\CCCCCCCC(=O)O (tested in a mixture with another compound),4%,97% (active),96.2% (active),-1%,100% (active),99.3% (active),3%,98% (active),89.7% (active),2%,96% (active),-53.9%,-2%,99% (active),95.3% (active),0%,96% (active),97.1% (active)
CC/C(=N\NC(=S)SC)c1ccccn1,24%,96% (active),-13.7%,16%,96% (active),-5.4%,24%,96% (active),88.9% (active),24%,97% (active),88.7% (active),18%,96% (active),86.2% (active),25%,96% (active),87% (active)
CCCCC#CCCOC(=O)C#CCCCC,1%,6%,30%,1%,4%,28.2%,3%,7%,-0.85%,8%,9%,92% (active),3%,12%,-21.3%,0%,3%,3.25%
CCCCCCCCCCCC[n+]1ccc(C#N)cc1,27%,81% (active),99.2% (active),30%,98% (active),95.9% (active),28%,97% (active),-5.4%,26%,78% (active),84.4% (active),34%,92% (active),47.8%,16%,92% (active),99.5% (active)
O=[N+]([O-])c1ccc(-c2cccc(Cl)c2)c([N+](=O)[O-])c1,6%,98% (active),99.3% (active),-3%,99% (active),99% (active),13%,99% (active),99.2% (active),-17%,98% (active),91% (active),9%,99% (active),98.8% (active),2%,98% (active),97.9% (active)
O=C(O)c1ccccc1NC(c1ccccc1)c1ccc2cccnc2c1O (configuration not stated),-15%,94% (active),96.8% (active),-3%,91% (active),93% (active),0%,87% (active),96.8% (active),-39%,88% (active),93.3% (active),-17%,95% (active),93.7% (active),-14%,96% (active),93.5% (active)
C/C=C/C=C/C(=O)Nc1ccc([N+](=O)[O-])cc1,0%,53%,39.8%,-5%,39%,-0.4%,-1%,74% (active),87% (active),-9%,16%,10.7%,0%,63%,36.4%,0%,32%,32.4%
CC(=O)c1ccc2c(c1)CC1(C2)Cc2cc3c(c(C(=O)O)c2C1)CCC3 (configuration not stated),0%,95% (active),90.3% (active),10%,95% (active),90.1% (active),34%,99% (active),94.5% (active),-3%,95% (active),95% (active),1%,95% (active),85.8% (active),15%,97% (active),88.6% (active)
CC(=O)N=C1N(/C=C2\C(=O)Oc3ccccc3C2=O)C(=O)/C(=C/c2cccc(Cl)c2Cl)N1C,5%,89% (active),-7.75%,12%,61%,0.2%,-12%,8%,28.2%,7%,25%,-21.8%,-11%,17%,-37.5%,13%,95% (active),-22.4%
Oc1c(C(O)(c2ccccc2)c2ccc3ccccc3c2O)ccc2ccccc12,17%,81% (active),84.8% (active),3%,81% (active),84.4% (active),13%,76% (active),79.4% (active),9%,96% (active),82.5% (active),21%,95% (active),89.2% (active),9%,85% (active),86.9% (active)
CSc1c(C)n([O-])c2cc(Cl)c(Cl)cc2[n+]1=O,20%,94% (active),79.8% (active),14%,93% (active),86% (active),24%,99% (active),85.4% (active),17%,87% (active),64.4%,24%,96% (active),79.2% (active),23%,97% (active),92.3% (active)
CC1=NC(c2ccccc2)(C2(c3ccccc3)C(c3ccccc3)=C2c2ccccc2)C(=O)O1 (configuration not stated),21%,21%,86% (active),25%,25%,88.8% (active),28%,28%,86.9% (active),23%,23%,89% (active),11%,11%,34.9%,27%,27%,86.6% (active)
CC1C=CC(C)C2C(=O)C3C(C)C=CC(C)C3C(=O)C12 (configuration not stated),0%,-7%,-10.3%,6%,14%,-6.45%,-1%,9%,3.65%,18%,23%,38.5%,-12%,0%,18.9%,1%,-7%,8.9%
CN(C)CCN(C)N=Nc1c(-c2cccs2)n[nH]c1C(F)(F)F,98% (active),99% (active),99.1% (active),99% (active),100% (active),99.7% (active),99% (active),100% (active),99.6% (active),99% (active),98% (active),99.3% (active),99% (active),99% (active),99.5% (active),99% (active),100% (active),99.5% (active)
Oc1ccc(N=Nc2ccc(Cl)cc2)cc1O,-30%,98% (active),98.4% (active),-8%,98% (active),98.3% (active),8%,98% (active),98.5% (active),-7%,97% (active),97.7% (active),-35%,98% (active),97.8% (active),-7%,98% (active),98.2% (active)
Cn1c(=O)cc2c3c(ccc(C(=O)O)c31)C(=O)c1ccccc1-2,40%,34%,80.2% (active),10%,50%,36.2%,2%,27%,45.1%,-8%,22%,16.5%,1%,62%,61.8%,12%,50%,51.7%
O=C(CCCN1CCc2[nH]c3cc(F)ccc3c2C1)c1ccc(F)cc1,-11%,97% (active),84.8% (active),-12%,98% (active),68%,-7%,98% (active),90% (active),-9%,94% (active),84.4% (active),-30%,98% (active),91.7% (active),12%,99% (active),85.6% (active)

# Reference: PubChem BioAssay (NCI)
